For some of these results: Potency and affinity values are given separately. Activity calls are given as the source filed them. Unless noted, no rule for the calls is given here.
Key:
[1] = antimalarial activity against Dd2 strain (AID 2302;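 active = growth inhibition above 50% at the single 2 µM test dose, taken to imply half-maximal potency below 2 µM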;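 also: 0% = DMSO untreated growth and 100% = chloroquine plus artemisinin killed control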); conditions: P. falciparum Dd2 in RBCs, LDH growth readout, 72 h; at 2 µM; stronger effect = higher value
[2] = human hepatoma cell viability loss – ATP luminescence, cytotoxicity control for P. falciparum antimalarial project, primary screen (AID 2303;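 active = inhibition above 50%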;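 also: 0% = DMSO wells and 100% = digitonin-killed cells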); conditions: HepG2 viability, 24-48 h, at 10 µM, stronger effect = higher value
[3] = molecular target: L-lactate dehydrogenase (Plasmodium falciparum (isolate CDC / Honduras)) (UniProt Q27743); assay: PfLDH activity inhibition – cell lysate, 3D7 strain, counter-screen for P. falciparum growth inhibition project (AID 2304);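 also: 0% = vehicle and 100% = reference inhibitor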; conditions: P. falciparum 3D7 crude extract, LDH APAD/NBT absorbance; at 2 µM; stronger effect = higher value
Sequence of L-lactate dehydrogenase (Plasmodium falciparum (isolate CDC / Honduras)) (Q27743 whole entry, looked up): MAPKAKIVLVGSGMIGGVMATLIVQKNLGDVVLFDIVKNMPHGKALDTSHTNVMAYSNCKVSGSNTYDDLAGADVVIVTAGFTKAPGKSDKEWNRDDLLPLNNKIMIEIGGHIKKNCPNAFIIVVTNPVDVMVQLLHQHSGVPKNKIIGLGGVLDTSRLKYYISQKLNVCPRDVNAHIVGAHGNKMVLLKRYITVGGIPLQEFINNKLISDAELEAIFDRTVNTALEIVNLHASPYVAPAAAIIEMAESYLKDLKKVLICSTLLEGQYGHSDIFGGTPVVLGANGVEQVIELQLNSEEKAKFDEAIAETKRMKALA

[4] = inhibition of 3D7 malaria parasite growth – strain 3D7 (AID 2306);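 also: 0% = DMSO wells and 100% = chloroquine plus artemisinin control wells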; conditions: P. falciparum 3D7 erythrocytic growth, LDH absorbance, 72 h; at 2 µM; stronger effect = higher value
[5] = molecular target: Calcium-dependent protein kinase 1 (Plasmodium falciparum (isolate 3D7)) (UniProt P62344); assay: PfCDPK1 kinase inhibitors, biochemical, TCAMS library (AID 1159585; cut-off not given, nearly all actives have IC50 up to about 0.98 µM;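 also: inhibitors leave more ATP so luminescence rises with inhibition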); conditions: recombinant PfCDPK1, Kinase-Glo ATP depletion luminescence
Sequence of Calcium-dependent protein kinase 1 (Plasmodium falciparum (isolate 3D7)) (P62344 whole entry, looked up): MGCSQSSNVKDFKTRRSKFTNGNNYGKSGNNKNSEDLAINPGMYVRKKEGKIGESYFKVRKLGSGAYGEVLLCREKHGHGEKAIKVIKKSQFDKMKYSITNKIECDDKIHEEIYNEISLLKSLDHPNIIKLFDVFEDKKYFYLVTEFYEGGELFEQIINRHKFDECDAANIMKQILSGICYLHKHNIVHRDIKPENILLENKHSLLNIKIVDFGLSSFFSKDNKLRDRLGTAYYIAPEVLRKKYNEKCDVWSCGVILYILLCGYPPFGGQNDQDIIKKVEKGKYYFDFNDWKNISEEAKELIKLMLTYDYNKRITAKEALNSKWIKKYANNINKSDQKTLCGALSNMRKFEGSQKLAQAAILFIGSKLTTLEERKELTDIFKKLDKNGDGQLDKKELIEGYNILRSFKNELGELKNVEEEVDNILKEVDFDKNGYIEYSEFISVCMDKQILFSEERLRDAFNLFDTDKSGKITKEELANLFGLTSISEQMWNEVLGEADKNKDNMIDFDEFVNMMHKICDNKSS

[6] = molecular target: Plasmodium falciparum protein kinase 6 (PK6, PF3D7_1337100) (UniProt Q8IDW1); assay: PfPK6 kinase inhibitors, biochemical, TCAMS library (AID 1159586); conditions: recombinant PfPK6, Kinase-Glo ATP depletion luminescence
Sequence of Plasmodium falciparum protein kinase 6 (PK6, PF3D7_1337100) (Q8IDW1 1-305): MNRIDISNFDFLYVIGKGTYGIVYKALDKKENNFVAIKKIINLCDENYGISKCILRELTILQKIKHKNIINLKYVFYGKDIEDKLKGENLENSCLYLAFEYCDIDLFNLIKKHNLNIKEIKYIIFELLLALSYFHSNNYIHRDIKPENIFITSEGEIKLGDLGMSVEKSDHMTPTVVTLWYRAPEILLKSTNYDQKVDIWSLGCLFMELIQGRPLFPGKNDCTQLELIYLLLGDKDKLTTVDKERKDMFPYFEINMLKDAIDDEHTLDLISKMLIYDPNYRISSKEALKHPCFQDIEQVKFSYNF

[7] = molecular target: Protein kinase 7 (PK7), Plasmodium falciparum 3D7 (PF3D7_0213400) (UniProt Q7YTF7); assay: inhibition of Plasmodium PK7 catalytic activity – biochemical, TCAMS antimalarial set, Kinase-Glo luminescence (AID 1159587); conditions: recombinant PfPK7, Kinase-Glo ATP depletion luminescence
Sequence of Protein kinase 7 (PK7), Plasmodium falciparum 3D7 (PF3D7_0213400) (Q7YTF7 1-343): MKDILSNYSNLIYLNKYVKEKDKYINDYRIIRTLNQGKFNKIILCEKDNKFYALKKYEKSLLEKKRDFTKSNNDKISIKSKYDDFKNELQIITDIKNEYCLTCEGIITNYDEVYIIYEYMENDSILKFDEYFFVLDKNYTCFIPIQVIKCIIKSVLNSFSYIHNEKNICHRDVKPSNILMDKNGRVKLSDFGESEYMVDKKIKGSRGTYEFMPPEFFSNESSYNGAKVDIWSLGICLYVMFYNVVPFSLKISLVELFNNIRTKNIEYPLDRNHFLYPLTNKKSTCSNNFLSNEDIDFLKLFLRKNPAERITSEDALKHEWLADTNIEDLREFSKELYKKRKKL

[8] = molecular target: Calcium-dependent protein kinase 4 (Plasmodium falciparum (isolate 3D7)) (UniProt Q8IBS5); assay: PfCDPK4 kinase inhibitors, biochemical, TCAMS library (AID 1159588; cut-off not given, nearly all actives have IC50 up to about 0.91 µM); conditions: recombinant PfCDPK4, Kinase-Glo ATP depletion luminescence
Sequence of Calcium-dependent protein kinase 4 (Plasmodium falciparum (isolate 3D7)) (Q8IBS5 whole entry, looked up): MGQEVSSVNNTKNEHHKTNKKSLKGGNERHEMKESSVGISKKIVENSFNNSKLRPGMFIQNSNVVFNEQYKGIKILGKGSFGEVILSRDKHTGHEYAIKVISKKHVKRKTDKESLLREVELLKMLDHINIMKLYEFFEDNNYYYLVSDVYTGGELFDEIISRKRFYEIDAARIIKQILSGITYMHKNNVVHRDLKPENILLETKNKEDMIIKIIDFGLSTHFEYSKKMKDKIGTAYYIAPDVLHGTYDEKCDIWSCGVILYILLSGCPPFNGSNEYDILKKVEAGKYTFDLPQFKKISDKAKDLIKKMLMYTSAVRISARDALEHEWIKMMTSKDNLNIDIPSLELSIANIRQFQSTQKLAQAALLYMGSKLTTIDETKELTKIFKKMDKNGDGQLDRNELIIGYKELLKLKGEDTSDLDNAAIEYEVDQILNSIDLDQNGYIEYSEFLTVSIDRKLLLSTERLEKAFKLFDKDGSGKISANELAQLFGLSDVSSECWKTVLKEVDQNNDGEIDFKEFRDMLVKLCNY

CCN1CCCC1CNC(=O)c1cc2c(-c3ccc(Cl)cc3)nn(C)c2s1 (stereo not given)
active: growth inhibition [4] 96%
inactive: growth inhibition [1] 20% | inhibition [2] 27% | inhibition [3] -9% | outcome [5] | outcome [6] | outcome [7] | outcome [8]

O=C(NCc1ccc(C(F)(F)F)cc1)c1cccc(-c2nnc(-c3cccc(-c4cncnc4)c3)o2)c1
active: growth inhibition [1] 79% | growth inhibition [4] 96%
inactive: inhibition [2] 13% | inhibition [3] -2% | outcome [5] | outcome [6] | outcome [7] | outcome [8]

COc1ccc2c(NN=Cc3ccccn3)ccnc2c1
inactive: inhibition [2] 14% | inhibition [3] -2% | outcome [5] | outcome [6] | outcome [7] | outcome [8]
active: growth inhibition [1] 96% | growth inhibition [4] 102%

NCC1CCCN1Cc1cccc(-c2ccc(-c3nc4ccc(C(F)(F)F)cc4[nH]3)cc2)c1 (stereo not given)
inactive: inhibition [2] 20% | inhibition [3] 0% | outcome [5] | outcome [6] | outcome [7] | outcome [8]
active: growth inhibition [1] 95% | growth inhibition [4] 100%

Nc1nccc2ccc(-c3ccc(NC(=O)Nc4cc(C(F)(F)F)ccc4F)cc3)cc12
active: growth inhibition [1] 100% | inhibition [2] 99% | growth inhibition [4] 101%
inactive: inhibition [3] -3% | outcome [5] | outcome [6] | outcome [7] | outcome [8]

CC(C)(O)CC(C)(C)c1cc(Cl)ccc1O
active: growth inhibition [4] 96%
inactive: growth inhibition [1] 1% | inhibition [2] 5% | inhibition [3] 7% | outcome [5] | outcome [6] | outcome [7] | outcome [8]

O=C(NCCNc1nc(NCCNC(=O)Nc2ccccc2)c2ccc(=O)n(-c3c(F)cccc3F)c2n1)Nc1ccccc1
inactive: inhibition [2] 1% | inhibition [3] 6% | outcome [5] | outcome [6] | outcome [7] | outcome [8]
active: growth inhibition [1] 87% | growth inhibition [4] 94%

CCC(C)CN1CCN(c2ccc(NC(=O)c3cccs3)cc2)C(C)C1 (stereo not given)
inactive: inhibition [2] -4% | inhibition [3] -2% | outcome [5] | outcome [6] | outcome [7] | outcome [8]
active: growth inhibition [1] 95% | growth inhibition [4] 95%

COC(=O)c1ccc(-c2ccc(-c3cccnc3)cc2C)cc1
inactive: inhibition [3] 3% | outcome [5] | outcome [6] | outcome [7] | outcome [8]
active: growth inhibition [1] 98% | inhibition [2] 81% | growth inhibition [4] 100%

O=c1cc(NC[C@H]2CCC[C@@H]2NC2CCCc3c2[nH]c2ccccc32)[nH]c2ccccc12 (stereo not given in full)
inactive: growth inhibition [1] 25% | inhibition [2] 6% | inhibition [3] -6% | outcome [5] | outcome [6] | outcome [7] | outcome [8]
active: growth inhibition [4] 101%

Cc1[nH]c(C)c([N+](=O)[O-])c(=O)c1-c1ccc(Oc2ccccc2)cc1
active: growth inhibition [1] 97% | growth inhibition [4] 98%
inactive: inhibition [2] 11% | inhibition [3] 3% | outcome [5] | outcome [6] | outcome [7] | outcome [8]

Cc1c(CN2CCCCC2)cccc1OCCCNc1nc(NCCc2ccc(O)cc2)nc(N2CCNCC2)n1
active: growth inhibition [4] 101%
inactive: growth inhibition [1] 23% | inhibition [2] 26% | inhibition [3] 3% | outcome [5] | outcome [6] | outcome [7] | outcome [8]

CCNc1cc(C(=O)N[C@@H](Cc2ccccc2)[C@H](O)CN[C@@H]2CCc3ccccc32)cc(N2CCCCS2(=O)=O)c1
inactive: inhibition [2] -7% | inhibition [3] 4% | outcome [5] | outcome [6] | outcome [7] | outcome [8]
active: growth inhibition [1] 97% | growth inhibition [4] 98%

COc1ccc(-n2ccnc2SCC(=O)Nc2cccc(C(F)(F)F)c2)c(OC)c1
active: growth inhibition [1] 88% | growth inhibition [4] 98%
inactive: inhibition [2] -10% | inhibition [3] 3% | outcome [5] | outcome [6] | outcome [7] | outcome [8]

COc1ccc(C(C(=O)NC2CCN(C[C@H](O)c3ccnc4ccc(OC)cc34)CC2)N2CCN(c3ccc(Cl)c(Cl)c3)CC2)cc1 (stereo not given in full)
inactive: inhibition [2] 12% | inhibition [3] 2% | outcome [5] | outcome [6] | outcome [7] | outcome [8]
active: growth inhibition [1] 79% | growth inhibition [4] 101%

CCCCCCN1CCCN(Cc2ccc(C(=O)Nc3ccc(CCC)cc3)cc2)CC1
active: growth inhibition [1] 56% | growth inhibition [4] 92%
inactive: inhibition [2] 45% | inhibition [3] -3% | outcome [5] | outcome [6] | outcome [7] | outcome [8]

COc1ccc(CCn2c(C3CCCCC3)nc3oc4ccccc4c(=O)c3c2=O)cc1
inactive: inhibition [2] 12% | inhibition [3] -2% | outcome [5] | outcome [6] | outcome [7] | outcome [8]
active: growth inhibition [1] 66% | growth inhibition [4] 91%

CN(C)CC1CCCN1Cc1ccccc1-c1cnn(C)c(=O)c1Oc1ccc(F)cc1 (stereo not given)
active: growth inhibition [4] 91%
inactive: growth inhibition [1] 19% | inhibition [2] 29% | inhibition [3] 2% | outcome [5] | outcome [6] | outcome [7] | outcome [8]

Cc1noc(C)c1CN1Cc2ccccc2OC2(CCN(Cc3c[nH]c4cnccc34)CC2)C1
active: growth inhibition [4] 89%
inactive: growth inhibition [1] 12% | inhibition [2] 19% | inhibition [3] -2% | outcome [5] | outcome [6] | outcome [7] | outcome [8]

COc1ccc(C2CC(=O)C3=C(C2)NC(C)=C(C(=O)OC(C)C)C3c2c(F)cccc2Cl)cc1OC (stereo not given)
active: growth inhibition [1] 81% | growth inhibition [4] 93%
inactive: inhibition [2] 0% | inhibition [3] -1% | outcome [5] | outcome [6] | outcome [7] | outcome [8]
